Shown are actives, neighbours in structure and some others; about 3.1% of the full set was active somewhere.
TSHR antagonist – Antagonists of the Thyroid Stimulating Hormone Receptor: HTS campaign; TSHR-expressing cells, TSH-stimulated cAMP HTRF, 2 h; active compounds read low; activity change, negative = inhibition, % at 11.5 µM; actives 0.2% (n = 330,000); AID 504810, 2011;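 active = activity change below a set negative limit, meaning inhibition stronger than a set level, cut at about -70% in these data; inconclusive = activity change between two set negative limits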; also: % is scaled to controls: 0 for no effect and ±100 for the full control effect
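Antagonism was scored as loss of TSH-driven cAMP in TSHR cells, stimulated with 4nM TSH (EC80) for 2 hours at 37 deg C and detected by homogeneous HTRF competition immunoassay.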
PLK1 PBD inh – qHTS for Inhibitors of PLK1-PDB (polo-like kinase 1 - polo-box domain): Primary Screen. Plk1 PBD binding of FITC phosphopeptide, fluorescence polarization. Serine/threonine-protein kinase PLK1 (Homo sapiens), P53350. actives 2.8% (n = 360,000). Potency, µM, for the others: max response, negative = inhibition, usual class: inhibitors; also: potency is read from the fitted curve at half-maximal effect; series mostly up to about 57 µM; % is scaled to controls: 0 for no effect and ±100 for the full control effect; nearly all actives have a fitted effect of over 65% in size
Vif-A3F inh – qHTS for Inhibitors of Vif-A3F Interactions: qHTS; HeLa A3F-eYFP + Vif (tagged APOBEC3F with the HIV-1 protein that degrades it), YFP fluorescence increase; Potency, µM (doses to about 46.1 µM), without a hit: at the highest dose activity, negative = active; actives 0.2% (n = 390,000); AID 602313, 2012; also: potency is read from the fitted curve at half-maximal effect; % of control where 0% means no effect; nearly all actives have a fitted effect of over 65% in size
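HeLa cells stably expressing A3F-eYFP plus Vif, plated and incubated overnight at 37 deg C, then exposed to compounds overnight at 37 deg C. Blocked degradation read as raised yellow fluorescence (Ex 488/Em 500-530).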
VDR inh – Inhibitors of the vitamin D receptor (VDR): qHTS; Vitamin D3 receptor (Homo sapiens), P11473; VDR-SRC2-3 peptide fluorescence polarization, 2 h; Potency, µM, inactives show max response, negative = inhibition, most hits filed as inhibitors; actives 0.93% (n = 400,000); also: potency is read from the fitted curve at half-maximal effect; % is scaled to controls: 0 for no effect and ±100 for the full control effect
Target sequence (P11473 whole entry, looked up): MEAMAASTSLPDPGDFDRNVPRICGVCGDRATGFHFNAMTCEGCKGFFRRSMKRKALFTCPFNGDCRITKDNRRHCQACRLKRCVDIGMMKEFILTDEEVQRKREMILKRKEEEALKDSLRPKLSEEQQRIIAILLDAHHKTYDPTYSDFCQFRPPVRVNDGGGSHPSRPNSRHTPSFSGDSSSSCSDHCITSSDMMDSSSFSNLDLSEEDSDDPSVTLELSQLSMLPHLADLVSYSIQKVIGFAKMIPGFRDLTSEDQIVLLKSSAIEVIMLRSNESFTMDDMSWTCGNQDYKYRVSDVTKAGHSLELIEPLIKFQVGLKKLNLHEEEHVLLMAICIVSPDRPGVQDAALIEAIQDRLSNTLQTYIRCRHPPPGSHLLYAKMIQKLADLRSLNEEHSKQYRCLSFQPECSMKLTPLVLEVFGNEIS
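Inhibition of the VDR/SRC2-3 peptide interaction is quantified by fluorescence polarization. Compounds (23 nl, pintool) incubate with the reagents for 2 hours at ambient room temperature.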
Vif-A3G inh – qHTS for Inhibitors of Vif-A3G Interactions: qHTS; DNA dC->dU-editing enzyme APOBEC-3G (Homo sapiens), Q9HC16; AID 602310, 2012; Potency, µM (highest dose often 46.1 µM), inactives show at the highest dose activity, negative = active, hits mostly inhibitors; HeLa A3G-eYFP + Vif (tagged APOBEC3G with the HIV-1 protein that degrades it), YFP fluorescence, overnight; actives 0.076% (n = 410,000); also: potency is read from the fitted curve at half-maximal effect; % is scaled to controls: 0 for no effect and ±100 for the full control effect; nearly all actives have a fitted effect of over 60% in size
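Read-out is eYFP fluorescence (Ex 488/Em 500-530) from Vif-expressing HeLa A3G-eYFP cells; more signal means A3G escaped Vif-mediated degradation. Cells plated overnight, compound pinned in, incubated overnight at 37 deg C.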
Starred values were filed as active, the others as inactive; [ ] = remark or other dose. Unless noted, calls follow the shape of the dose curve; as a rule, active = well fitted curve in the direction sought with a large enough effect; inconclusive = small, poorly fitted or top-dose-only effect, or another doubt; inactive = no such curve, though single readings can be large; an effect the other way counts as inactive or inconclusive.

`CN(C)S(=O)(=O)c1cccc(NC(=O)COC(=O)CCOc2ccccc2)c1` gave TSHR antagonist -2, PLK1 PBD inh -7%, Vif-A3F inh -2%, VDR inh 2% and Vif-A3G inh 2%.
`S=c1nc(-c2ccc(Cl)cc2)[nH][nH]1` gave TSHR antagonist -7, PLK1 PBD inh 38µM*, Vif-A3F inh -1%, VDR inh -29% and Vif-A3G inh -6%.
`NC(=O)C1(N2CCCCC2)CCN(C(=S)Nc2ccccc2)CC1` gave TSHR antagonist 7, PLK1 PBD inh -4%, Vif-A3F inh -7%, VDR inh -9% and Vif-A3G inh -4%.
C(=Cc1cccnc1)c1ccncc1 was read as PLK1 PBD inh 0%, Vif-A3F inh 9%, VDR inh 16% and Vif-A3G inh 0%.
For CC(C)c1ccc(NC(=O)CSc2nnc(-c3ccccc3)n2C)cc1 the results were Vif-A3G inh -1%.
`O=C(C(=O)N1CCCCCC1)c1c[nH]c2ccccc12` gave TSHR antagonist -3, PLK1 PBD inh -14%, Vif-A3F inh -2%, VDR inh 7% and Vif-A3G inh 0%.
For COCCNC(=O)/C(C#N)=C/c1cccc(/C=C(\C#N)C(=O)NCCOC)c1 the results were TSHR antagonist -11, PLK1 PBD inh inconclusive, Vif-A3F inh 1%, VDR inh 35µM* and Vif-A3G inh inconclusive.
Screening CC1CC=CC2C1C(=O)N(Cc1ccccc1)C2c1cccc([N+](=O)[O-])c1 (configuration not stated) returned VDR inh -13% and Vif-A3G inh 3%.
CO[C@H]1C[C@@H]2CC[C@@H](C)[C@@](O)(O2)C(=O)C(=O)N2CCCC[C@H]2C(=O)O[C@H]([C@H](C)C[C@@H]2CC[C@@H](OC(=O)C(C)(CO)CO)[C@H](OC)C2)CC(=O)[C@H](C)/C=C(\C)[C@@H](O)[C@@H](OC)C(=O)[C@H](C)C[C@H](C)/C=C/C=C/C=C/1C was read as VDR inh 0%.
For CCCCNc1ccc(/C=C2\C=Cc3ccccc32)cc1 the results were Vif-A3G inh -2%.
`Cn1sc(=O)n(Cc2ccccc2)c1=O` gave VDR inh 5µM*.
CC(C)c1ccc(NC(=O)c2cc3c([nH]c2=O)CC(C)(C)CC3=O)cc1 was read as Vif-A3G inh 0%.
Cc1ccc2c(c1)c1c3n2CCN(C(=O)c2cccc(C(F)(F)F)c2)C3CCC1 (configuration not stated) was read as Vif-A3F inh -1%, VDR inh -3% and Vif-A3G inh 6%.
Cc1cc2ccc(Cl)nc2nc1C was read as Vif-A3G inh -3%.
`COc1ccccc1-c1cc(-c2ccc(C)cc2)nc(SCc2nnc(-c3ccccc3)o2)c1C#N` gave TSHR antagonist 9, PLK1 PBD inh 21µM*, Vif-A3F inh 1%, VDR inh inconclusive and Vif-A3G inh 0%.
C=C(C)CSc1cc(C)c(C#N)c2nc3ccccc3n12 was read as TSHR antagonist -12, PLK1 PBD inh 27µM*, Vif-A3F inh 11%, VDR inh -17% and Vif-A3G inh -8%.
For CN1C(=O)N(C)C2=NNC=NC2(O)C1=O (configuration not stated) the results were VDR inh -16%.
`Cc1ccc(CNC(=O)c2cnc3c(-c4ccccc4)c(C)nn3c2C)o1` gave Vif-A3F inh -6%, VDR inh 4% and Vif-A3G inh -2%.
`O=C(CSc1nnc(CNc2ccc(F)cc2)o1)OC1CCCCC1` gave TSHR antagonist -22, PLK1 PBD inh 21µM*, VDR inh inconclusive and Vif-A3G inh -1%.
Screening COc1ccc(C(=O)NCC23C=CC(O2)C2C(=O)N(Cc4ccccc4)C(=O)C23)cc1 (configuration not stated) returned TSHR antagonist -16, PLK1 PBD inh -3%, Vif-A3F inh -2%, VDR inh 2% and Vif-A3G inh 9%.
Cc1cc(C)c(C)c(S(=O)(=O)N2C(=S)NC(=O)C2C(C)C)c1C (configuration not stated) was read as TSHR antagonist -5, PLK1 PBD inh 27µM*, Vif-A3F inh 2%, VDR inh -11% and Vif-A3G inh 5%.
`CCCCn1c(=O)c2oc3ccccc3c2n(Cc2ccccc2C)c1=O` gave Vif-A3F inh 11%, VDR inh -1% and Vif-A3G inh -12%.
COCCN=C1NN=C(c2ccc(NC(C)=O)cc2)CS1 was read as TSHR antagonist -9, PLK1 PBD inh inconclusive, Vif-A3F inh 10%, VDR inh inconclusive and Vif-A3G inh 0%.
Screening CC1CCCC(=C\c2ccccc2)/C1=N/O (configuration not stated) returned TSHR antagonist 3, PLK1 PBD inh 27µM*, Vif-A3F inh -19%, VDR inh inconclusive and Vif-A3G inh -1%.
Screening COc1ccc2nc(NC(=S)N(C)C)sc2c1 returned TSHR antagonist -19, PLK1 PBD inh 5.3µM*, Vif-A3F inh 2%, VDR inh inconclusive and Vif-A3G inh 3%.
COc1cc(C=C(C#N)C(=O)c2ccccc2)cc(OC)c1OC was read as PLK1 PBD inh 3.8µM* and Vif-A3G inh 0%.
For COc1ccc(-c2csc(NC(C)=O)n2)cc1OC the results were TSHR antagonist 8, PLK1 PBD inh 27µM*, Vif-A3F inh 5%, VDR inh inconclusive and Vif-A3G inh -7%.
`O=C(NC1=C(Nc2ccc(Cl)cc2)C(=O)c2ccccc2C1=O)c1ccccc1` gave TSHR antagonist 13, PLK1 PBD inh -20%, Vif-A3F inh -5%, VDR inh -9% and Vif-A3G inh -7%.
`c1ccc(OCc2nn3c(-c4cccnc4)nnc3s2)cc1` gave TSHR antagonist 8, PLK1 PBD inh -1%, Vif-A3F inh 1%, VDR inh -7% and Vif-A3G inh 1%.
For CCCCSc1nnc2n(-c3ccc(OC)cc3)c(=O)c3c4c(sc3n12)COC(C(C)C)C4 (configuration not stated) the results were Vif-A3F inh -3%, VDR inh -22% and Vif-A3G inh 1%.
Screening Cc1ccc2oc(=O)n(Cc3ccccc3OC(C)C)c2c1 returned TSHR antagonist -32, PLK1 PBD inh -1%, Vif-A3F inh 0%, VDR inh 15% and Vif-A3G inh -1%.
For COc1cccc(NC(=O)c2cn(C)c(=O)c3cc(OC)c(OC)cc23)c1 the results were TSHR antagonist -1, PLK1 PBD inh 3µM*, Vif-A3F inh -4%, VDR inh -24% and Vif-A3G inh 0%.
`Oc1c(C(Nc2ccccn2)c2ccccc2)ccc2cccnc12` (configuration not stated) gave Vif-A3G inh -16%.
For COc1cc(OC)c(NC(=O)Cn2c(=O)oc3cc(S(=O)(=O)N4CCCC4)ccc32)cc1Cl the results were Vif-A3F inh -6%, VDR inh 6% and Vif-A3G inh -1%.
Cc1ccc(-n2c(N)c(C(N)=O)sc2=S)cc1 was read as TSHR antagonist 45, PLK1 PBD inh 6µM*, Vif-A3F inh -6%, VDR inh 71µM* and Vif-A3G inh -1%.
